High-throughput results (PubChem BioAssay)
Sampled rows, rich in hits. Any-hit rate of the full collection: about 21%.
Pf growth 96h – Primary qHTS for delayed death inhibitors of the malarial parasite plastid, 96 hour incubation; Potency, µM (doses to about 28.7 µM), for inactives: at the highest dose activity change, negative = inhibition, usual class: inhibitors; 320,000 tested, 6.9% active; P. falciparum luciferase reporter growth, 96 h; AID 504834, 2011; further: potency means the concentration at half of the fitted maximal effect; on the % scale 0 is the no-effect control and ±100 the full control effect
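P. falciparum expressing integrated firefly luciferase, in erythrocytes at 2% hematocrit, 0.05% parasitemia, incubated with compounds 96 h at 37 C, 5% CO2. Growth inhibition read as loss of luminescence; two-generation exposure targets delayed-death apicoplast inhibitors.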
Shiga toxin inh – A qHTS for Small Molecule Inhibitors of Shiga Toxin | inhibition, % at 38.7 µM | 290,000 tested, 9.2% active | Vero cells, Shiga toxin protein synthesis inhibition reporter; in the data active means inhibition mostly above about 28%, no sharp cut-off; inactive means mostly below about 43%; further: 0% is about no effect
CHX counter – Cycloheximide Counterscreen for Small Molecule Inhibitors of Shiga Toxin | 300,000 tested, 12% active | cell reporter, cycloheximide protein synthesis inhibition counterscreen | max response, %; in the data active means max response mostly above about 13%, no sharp cut-off; inactive means mostly below about 14%; further: read at 38.3 µM for the half of the compounds with a filed dose; 0% is about no effect
Pf growth 48h – Primary qHTS for delayed death inhibitors of the malarial parasite plastid, 48 hour incubation. Potency, µM (top dose mostly 28.7 µM), for the others: at the top dose activity change, negative = inhibition, hits mostly inhibitors. P. falciparum luciferase growth in erythrocytes, 48 h. 310,000 tested, 5.9% active; further: potency means the concentration at half of the fitted maximal effect; on the % scale 0 is the no-effect control and ±100 the full control effect
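Here the parasites carry a stable luciferase gene and grow inside erythrocytes in Albumax-based RPMI medium with compound for one erythrocytic cycle. Activity is scored as loss of luminescent signal.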
HCMV inh – qHTS Assay for inhibitors of the human cytomegalovirus (HCMV) | 410,000 tested, 4.5% active | activity change, negative = inhibition, % at 57.5 µM | AID 1259415, 2018 | HFF cells, HCMV-luciferase reporter, 72 h; active compounds read low; in the data active means activity change below about -60%; inconclusive means no clear call, values can overlap the other calls; inactive means above about -39%; further: on the % scale 0 is the no-effect control and ±100 the full control effect
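Inhibition of viral replication was scored as loss of reporter luminescence in HFFs infected with HCMV-luciferase (MOI 1 PFU/cell) for 72 h; compounds tested at 2 doses, normalized to buffer and Salinomycin controls.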
HCV inhibitor – qHTS Assay for Inhibitors of Hepatitis C Virus (HCV). Huh7.5.1 HCVcc-Cre infection, luciferase reporter, 44 h. Potency, µM (titrated, usually from 41.8 µM), inactives show at the top dose activity change, negative = inhibition, most hits filed as inhibitors. 340,000 tested, 3.4% active; further: potency means the concentration at half of the fitted maximal effect; on the % scale 0 is the no-effect control and ±100 the full control effect
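1,000 cells/well; 4 h culture; + compound; + HCVcc-Cre (~0.5 moi); 44 h; luciferase substrate, RT 15 min; read 15 sec.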
An asterisk follows results filed as active; i = inactive; ? = inconclusive; nt = not tested or not shown; [ ] = another dose, or the depositor's remark. Unless noted, the call rests on the fitted dose curve; in most records, active means well fitted inhibition curve with a large enough effect; inconclusive means small, poorly fitted or top-dose-only effect, or another doubt; inactive means no such curve, though single readings can be large or run the other way.

SMILES	Pf growth 96h	Shiga toxin inh	CHX counter	Pf growth 48h	HCMV inh	HCV inhibitor
C/C(=N\NC(=O)c1ccc(N)cc1)C1CC1	27%	39*	40*	8%	14	2%
c1ccc(CCNc2nc(-c3ccccn3)cs2)cc1	44%	86*	40*	?	6	14%
COC(=O)C1(Cc2ccc(O)c(CC3OC3(C)C)c2)OC(=O)C(O)=C1c1ccc(O)cc1 (stereo unspecified)	?	9	-1	18%	0	0%
COc1cc(C(=O)OCC(=O)N2CCCCC2C)cc(NC(=O)c2cccs2)c1OC (stereo unspecified)	?	11	2	0.12µM*	?	?
O=C(Nc1cccc(-c2nc3ncccc3o2)c1)c1ccc(-c2cccc(Cl)c2Cl)o1	nt	nt	nt	nt	-92*	nt
CCC(C)Sc1nc(O)c(Cc2ccccc2)c(=O)[nH]1 (stereo unspecified)	2.6µM*	-1	-2	nt	23	-2%
COc1ccccc1N1CCN(C(=O)c2ccc(-c3ccccc3)cc2)CC1	54%	34	20*	28%	22	-20%
CCOC(=O)c1ccc(NC(=O)CCOc2ccccc2)cc1	26%	22	9	nt	-16	14%
O=C(CN(C(=O)c1csnn1)c1ccccc1F)NCc1ccccc1	-13%	-8	-2	-11%	16	11%
Cc1c(N/C=C/C(=O)C(F)(F)F)c(=O)n(-c2ccccc2)n1C	6%	0	-2	-3%	-9	9%
COc1cccc2cc(C(=O)c3ccccc3)oc12	-29%	166*	68*	32%	-9	0%
CCOC(=O)C1(Cc2cccc(OC)c2)CCN(Cc2cccnc2)CC1	30%	99*	35*	96%	2	-6%
CCN1CCc2c(sc(NC(=O)Nc3ccc(Cl)c(Cl)c3)c2C(N)=O)C1	27%	-6	-5	12µM*	38	?
C=CCC1(Cl)C(=O)C(Cl)=C(N2CCN(C)CC2)C1(OC)OC (stereo unspecified)	?	1	-4	2%	-4	6%
O=C1c2ccccc2C2=Nc3ccccc3SC(c3ccc(Cl)cc3)C12 (stereo unspecified)	-25%	-6	3	0.52µM*	?	?
O=C(c1ccc(Cl)cc1)c1cnc(-c2ccccc2)s1	i	15	0	123%	-20	?
COc1cc(/C=N\NC(=O)c2ccc(-c3ccccc3)cc2)cc(Br)c1O	2%	-25	1	-20%	-68*	?
COc1ccc(C(=O)N/N=C/c2ccc(OC(=O)c3ccccc3)cc2)cc1	72%	19	-1	15%	53	10%
CC(=O)Nc1cccc(Oc2ncnc3scc(-c4ccc(C(C)C)cc4)c23)c1	?	13	-2	?	?	?
COc1ccccc1C(=O)NCCSc1c(C)[nH]c2ccccc12	nt	nt	nt	nt	-39	nt
O=C(O)COc1ccccc1/C=N/NC(=O)CSc1nc2ccccc2c(=O)n1-c1ccc(Cl)cc1	1%	8	-3	-9%	0	0%
COc1ccc2c(c1)c1c(c(=O)n(Cc3ccccc3)c(=O)n1Cc1ccccc1)n2C	nt	nt	nt	nt	7	nt
COc1cc(-c2nnc(SCC(=O)NCc3ccccc3Cl)o2)cc(OC)c1OC	nt	nt	nt	nt	-23	nt
Cc1cc(C)cc(OC(=O)C23CCC(C)(C(=O)O2)C3(C)C)c1 (stereo unspecified)	?	-2	-3	-3%	-21	21%
COc1ccccc1N(CC(=O)NC(C)(C)C)C(=O)CCC(=O)Nc1nccs1	41%	-5	1	-22%	-6	5%
SMILES	Pf growth 96h	Shiga toxin inh	CHX counter	Pf growth 48h	HCMV inh	HCV inhibitor
CCC(=O)O[C@@]1(C(=O)SCF)[C@@H](C)C[C@H]2[C@@H]3C[C@@H](F)C4=CC(=O)C=C[C@@]4(C)[C@]3(F)[C@@H](O)C[C@]21C	4.1µM*	nt	nt	5.7µM*	nt	nt
CCC1CCCCN1c1nc2c(C=O)c(C)nn2c2ccccc12 (stereo unspecified)	?	-6	-1	?	-64*	10µM*
Cc1ccc(-n2nc(C)c(C(=O)N3CCN(C(=O)c4ccco4)CC3)c2-n2cccc2)cc1	-6%	-15	-5	?	27	9%
CCOC(=O)c1c(C)[nH]c(C)c1C(=O)CSc1nc2ccccc2n1CC	?	-11	1	14%	-40	?
CC(=O)Nc1ccc(S(=O)(=O)Nc2ncccn2)cc1	0%	-10	-2	6%	16	2%
Cc1cc(S(=O)(=O)Nc2ccc3[nH]c(=O)sc3c2)ccc1F	nt	nt	nt	nt	59	nt
N#Cc1ccc[n+](CC(=O)c2ccc(NC(=O)c3ccccc3)cc2)c1	9%	32*	14	?	24	-3%
Cc1ccc(NC(=O)NCc2ccc3c(c2)OCO3)cc1C	0%	43*	23*	79%	55	-5%
COc1ccc(C(=O)COC(=O)CCC(=O)Nc2ccc(C(C)=O)cc2)cc1	-13%	47*	40*	27%	36	25%
O=C(CSc1ccccc1)Nc1ccc(N2CCOCC2)cc1	?	53	28	nt	-1	-8%
O=c1[nH]c(=O)n(Cc2ccccc2Cl)c(O)c1/C=C1/C=CC=N1	25%	-5	-5	10%[5.75 µM]	-89*	-6%
COc1ccc(C(=O)O)cc1S(=O)(=O)NCCc1ccccn1	-12%	3	-7	16%	-36	11%
CCC(=O)c1ccc(OC(=O)N2CCOCC2)cc1	65%	33*	23*	53%	31	-3%
COC(=O)Cn1ncc2c(C)n(Cc3ccccc3)c(C)c2c1=O	39%	74*	39*	70%	19	-6%
NS(=O)(=O)c1ccc(CCNc2ncnc3c2c(-c2ccccc2)cn3-c2ccc(F)cc2)cc1	?	10	-3	?	-12	11µM*
CC(NC(=O)COc1ccc(/C=N/NC(=O)CO)cc1)c1ccccc1 (stereo unspecified)	133%	-6	-2	-12%	26	10%
COc1cccc(-c2cc(C(=O)N3CCOCC3)no2)c1	?	41	40*	156%	66	14%
O=C(CSC(=S)N1CCCCC1)N1N=CCC1c1ccccc1 (stereo unspecified)	nt	163*	71*	44%	-2	-3%
COc1ccc(/C(C)=N/NC(=O)C2C3CCCCC32)c(OC)c1 (stereo unspecified)	0%	41*	12	-11%	-5	-30%
C=CCn1c(O)c(N=Nc2c(C)n(C)n(-c3ccccc3)c2=O)c(=O)[nH]c1=S	6.6µM*	-8	-2	-22%	-16	-4%
Cc1cc(NC(=O)N2CCC(CN3CCOCC3)CC2)ccc1Br	nt	nt	nt	nt	47	nt
Cc1cc(C)c2oc(-c3ccc(C)c(NC(=O)/C=C/c4ccco4)c3)nc2c1	nt	nt	nt	nt	64	nt
COc1ccc(OC)c(C2C(C(=O)Nc3ccc(C)cc3)=C(C)Nc3nnnn32)c1 (stereo unspecified)	nt	nt	nt	nt	-27	nt
